# From PubChem BioAssay
# A number with no mark means an inactive call. The source made the active and inactive calls.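 Rule for the calls, unless noted: active = mean inhibition above 46.5%, the solvent-only control mean plus 3 SD; inactive = the rest.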
# Columns and labels:
# [1] = target: Nuclear receptor coactivator 3 (Homo sapiens) (UniProt Q9Y6Q9); test: SRC3 coactivator transcriptional activity inhibitors, confirmation, cell-based, luminescence, quadruplicate (AID 588792;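 active = mean inhibition over 43.08%, the solvent-only control mean plus 3 SD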;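 note: 0% = DMSO treated cells and 100% = gossypol at 36 µM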); conditions: HEK293 GAL4-SRC3 luciferase reporter, at 3.6 µM, stronger effect = higher value
# Nuclear receptor coactivator 3 (Homo sapiens), sequence (Q9Y6Q9 whole entry, looked up, the tested form may be a part): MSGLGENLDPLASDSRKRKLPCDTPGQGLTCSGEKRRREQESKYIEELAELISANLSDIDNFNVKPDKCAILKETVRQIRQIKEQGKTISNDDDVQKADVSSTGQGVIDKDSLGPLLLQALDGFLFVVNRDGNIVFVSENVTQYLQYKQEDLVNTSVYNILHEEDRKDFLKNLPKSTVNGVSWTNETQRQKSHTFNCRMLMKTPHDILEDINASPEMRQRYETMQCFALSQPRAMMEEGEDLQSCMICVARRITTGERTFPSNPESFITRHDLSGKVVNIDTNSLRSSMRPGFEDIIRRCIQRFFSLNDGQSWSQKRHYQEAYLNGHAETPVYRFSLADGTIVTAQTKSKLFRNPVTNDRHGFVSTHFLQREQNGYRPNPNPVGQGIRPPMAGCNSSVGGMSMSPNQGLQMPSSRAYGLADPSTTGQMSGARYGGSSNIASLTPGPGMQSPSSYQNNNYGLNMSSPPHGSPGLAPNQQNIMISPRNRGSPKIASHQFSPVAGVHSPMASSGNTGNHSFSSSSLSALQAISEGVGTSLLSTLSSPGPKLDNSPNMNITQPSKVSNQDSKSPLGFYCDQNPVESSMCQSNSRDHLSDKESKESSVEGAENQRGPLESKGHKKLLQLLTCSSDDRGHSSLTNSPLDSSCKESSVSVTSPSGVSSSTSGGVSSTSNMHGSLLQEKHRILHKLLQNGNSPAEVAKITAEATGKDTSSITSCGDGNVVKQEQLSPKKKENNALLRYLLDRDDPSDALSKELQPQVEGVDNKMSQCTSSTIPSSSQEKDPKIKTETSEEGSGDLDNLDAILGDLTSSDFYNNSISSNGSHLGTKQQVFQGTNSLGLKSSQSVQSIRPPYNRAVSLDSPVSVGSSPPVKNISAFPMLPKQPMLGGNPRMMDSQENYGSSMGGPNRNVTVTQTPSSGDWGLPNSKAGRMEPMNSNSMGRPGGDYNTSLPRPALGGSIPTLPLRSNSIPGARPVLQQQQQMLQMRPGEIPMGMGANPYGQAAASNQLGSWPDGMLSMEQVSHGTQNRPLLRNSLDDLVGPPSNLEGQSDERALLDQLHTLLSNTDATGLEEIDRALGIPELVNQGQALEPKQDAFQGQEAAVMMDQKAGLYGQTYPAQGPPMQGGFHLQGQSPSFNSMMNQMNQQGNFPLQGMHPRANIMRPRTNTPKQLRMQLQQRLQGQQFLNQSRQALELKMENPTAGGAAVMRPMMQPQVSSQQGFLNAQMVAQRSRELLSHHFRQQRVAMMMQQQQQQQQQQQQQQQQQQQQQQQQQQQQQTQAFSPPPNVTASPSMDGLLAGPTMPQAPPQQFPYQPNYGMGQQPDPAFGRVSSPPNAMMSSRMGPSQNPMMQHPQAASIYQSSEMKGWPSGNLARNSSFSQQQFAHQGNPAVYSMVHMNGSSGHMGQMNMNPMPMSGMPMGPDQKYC
# [2] = test system: transactivating tegument protein VP16 (Human herpesvirus 1), Gal4-VP16 luciferase reporter; test: VP16 transactivation inhibitors, counter-screen for SRC3 inhibitor project, cell-based, luminescence, high throughput (AID 588794; in the data active = inhibition above about 30%); conditions: mammalian cells, VP16-driven luciferase reporter luminescence; at 3.6 µM; stronger effect = higher value
# [3] = target: Nuclear receptor coactivator 1 (Homo sapiens) (UniProt Q15788); test: SRC1 coactivator transcriptional activity inhibitors, confirmation, cell-based, luminescence, quadruplicate (AID 588820;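 active = mean inhibition above 46.68%, the untreated control wells mean plus 3 SD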;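 note: 0% = DMSO wells and 100% = gossypol 36 µM treated wells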); conditions: HEK293 GAL4-SRC1 luciferase reporter, at 3.6 µM, stronger effect = higher value
# Nuclear receptor coactivator 1 (Homo sapiens), sequence (Q15788 whole entry, looked up, the tested form may be a part): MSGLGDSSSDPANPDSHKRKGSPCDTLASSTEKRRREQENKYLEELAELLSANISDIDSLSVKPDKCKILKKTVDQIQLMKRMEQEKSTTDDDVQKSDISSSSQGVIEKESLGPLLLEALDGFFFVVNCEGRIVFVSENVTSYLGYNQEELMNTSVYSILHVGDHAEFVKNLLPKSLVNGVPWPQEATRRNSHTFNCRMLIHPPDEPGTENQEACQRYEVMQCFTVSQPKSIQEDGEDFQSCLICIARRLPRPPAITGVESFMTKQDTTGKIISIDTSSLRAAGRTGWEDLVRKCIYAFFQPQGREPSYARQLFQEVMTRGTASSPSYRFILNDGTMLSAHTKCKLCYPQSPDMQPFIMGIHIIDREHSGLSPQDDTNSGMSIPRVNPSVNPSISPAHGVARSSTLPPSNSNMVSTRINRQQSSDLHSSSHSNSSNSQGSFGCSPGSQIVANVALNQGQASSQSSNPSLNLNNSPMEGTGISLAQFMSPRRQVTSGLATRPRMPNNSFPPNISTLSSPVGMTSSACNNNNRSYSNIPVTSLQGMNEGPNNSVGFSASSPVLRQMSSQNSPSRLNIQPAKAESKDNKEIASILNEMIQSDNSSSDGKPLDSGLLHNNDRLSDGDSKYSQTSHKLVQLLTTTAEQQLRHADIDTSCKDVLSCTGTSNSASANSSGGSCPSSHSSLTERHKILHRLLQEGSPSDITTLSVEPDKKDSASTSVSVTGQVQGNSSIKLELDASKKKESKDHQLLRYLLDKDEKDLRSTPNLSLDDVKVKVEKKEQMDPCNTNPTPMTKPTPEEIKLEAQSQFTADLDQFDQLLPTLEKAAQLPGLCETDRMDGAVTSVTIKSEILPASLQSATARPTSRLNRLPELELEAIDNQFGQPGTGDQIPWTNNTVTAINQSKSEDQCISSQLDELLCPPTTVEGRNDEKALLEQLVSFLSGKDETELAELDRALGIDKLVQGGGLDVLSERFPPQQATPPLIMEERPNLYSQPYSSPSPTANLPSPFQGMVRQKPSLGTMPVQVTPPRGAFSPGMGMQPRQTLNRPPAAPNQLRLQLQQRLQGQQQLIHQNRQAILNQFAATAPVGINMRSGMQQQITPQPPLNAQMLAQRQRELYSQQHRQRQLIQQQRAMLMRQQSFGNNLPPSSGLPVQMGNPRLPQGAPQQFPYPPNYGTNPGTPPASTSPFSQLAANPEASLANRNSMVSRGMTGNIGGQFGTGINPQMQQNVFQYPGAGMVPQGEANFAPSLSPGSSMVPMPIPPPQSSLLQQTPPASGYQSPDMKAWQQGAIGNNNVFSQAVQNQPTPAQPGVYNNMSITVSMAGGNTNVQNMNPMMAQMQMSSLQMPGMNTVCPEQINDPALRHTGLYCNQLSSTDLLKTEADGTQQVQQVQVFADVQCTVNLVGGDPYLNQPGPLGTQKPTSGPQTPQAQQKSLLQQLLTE
# [4] = VP16 transactivation inhibitors, counter-screen for SRC1 inhibitor project, cell-based, luminescence, high throughput (AID 588824; in the data active = inhibition above about 25%); conditions: cell-based VP16 transactivation luciferase luminescence; at 3.6 µM; stronger effect = higher value
# [5] = test system: transactivating tegument protein VP16 (Human herpesvirus 1); test: VP16 transactivation reporter inhibitors, counter-screen for SRC2 inhibitor project, cell-based, luminescence, single concentration (AID 652007; in the data active = inhibition above about 36%); conditions: cell-based VP16 transactivation luciferase reporter, at 8.9 µM, stronger effect = higher value
# [6] = target: Nuclear receptor coactivator 2 (Homo sapiens) (UniProt Q15596); test: SRC2 coactivator transcriptional activity inhibitors, confirmation, cell-based, luminescence, HEK293, triplicate (AID 652008); conditions: HEK293 GAL4-SRC2 luciferase reporter, at 8.9 µM, stronger effect = higher value;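 note: 0% = DMSO-treated cells and 100% = Gossypol at 36 µM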
# Nuclear receptor coactivator 2 (Homo sapiens), sequence (Q15596 whole entry, looked up, the tested form may be a part): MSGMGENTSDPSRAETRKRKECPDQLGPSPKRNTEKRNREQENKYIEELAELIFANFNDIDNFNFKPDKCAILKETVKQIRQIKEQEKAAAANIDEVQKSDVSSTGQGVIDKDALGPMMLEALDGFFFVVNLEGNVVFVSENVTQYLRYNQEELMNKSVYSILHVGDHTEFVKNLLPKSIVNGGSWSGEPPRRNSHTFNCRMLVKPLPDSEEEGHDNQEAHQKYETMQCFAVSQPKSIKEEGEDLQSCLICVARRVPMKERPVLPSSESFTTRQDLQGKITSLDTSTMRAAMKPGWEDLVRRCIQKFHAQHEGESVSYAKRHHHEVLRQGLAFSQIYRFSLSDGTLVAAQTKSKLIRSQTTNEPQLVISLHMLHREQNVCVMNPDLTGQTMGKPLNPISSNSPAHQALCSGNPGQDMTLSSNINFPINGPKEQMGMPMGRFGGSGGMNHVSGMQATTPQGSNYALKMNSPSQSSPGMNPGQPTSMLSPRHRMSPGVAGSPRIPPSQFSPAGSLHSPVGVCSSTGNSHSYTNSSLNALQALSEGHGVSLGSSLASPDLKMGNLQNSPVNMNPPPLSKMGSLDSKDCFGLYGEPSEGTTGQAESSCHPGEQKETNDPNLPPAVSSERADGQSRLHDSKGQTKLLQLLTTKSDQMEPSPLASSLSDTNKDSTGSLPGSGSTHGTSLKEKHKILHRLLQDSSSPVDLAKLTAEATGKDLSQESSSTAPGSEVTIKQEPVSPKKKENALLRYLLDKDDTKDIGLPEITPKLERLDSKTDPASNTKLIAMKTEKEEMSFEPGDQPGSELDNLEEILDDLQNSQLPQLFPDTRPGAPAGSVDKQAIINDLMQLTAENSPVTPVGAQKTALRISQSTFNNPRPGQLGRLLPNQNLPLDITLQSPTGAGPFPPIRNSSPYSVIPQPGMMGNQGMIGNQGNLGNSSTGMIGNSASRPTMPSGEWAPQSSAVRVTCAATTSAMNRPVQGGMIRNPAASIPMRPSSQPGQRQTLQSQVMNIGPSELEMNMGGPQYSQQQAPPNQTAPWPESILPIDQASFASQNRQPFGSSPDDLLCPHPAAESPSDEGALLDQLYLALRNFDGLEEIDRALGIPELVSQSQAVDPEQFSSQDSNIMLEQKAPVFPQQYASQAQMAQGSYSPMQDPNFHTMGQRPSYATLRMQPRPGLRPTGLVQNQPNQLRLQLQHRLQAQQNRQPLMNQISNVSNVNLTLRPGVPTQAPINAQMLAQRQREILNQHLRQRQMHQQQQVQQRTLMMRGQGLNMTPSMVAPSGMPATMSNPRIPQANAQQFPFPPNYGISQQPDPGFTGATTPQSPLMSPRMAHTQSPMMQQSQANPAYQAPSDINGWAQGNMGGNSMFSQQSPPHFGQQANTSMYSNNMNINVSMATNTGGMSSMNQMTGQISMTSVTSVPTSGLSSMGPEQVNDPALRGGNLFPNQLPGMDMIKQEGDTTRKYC
Compound,inhibition [1],inhibition [2],inhibition [3],inhibition [4],inhibition [5],inhibition [6]
Cc1nn(C(C)(C)C)c(C)c1/C=N/OC(=O)Nc1ccc(Cl)c(Cl)c1,20.2%,16.6%,25.3%,12%,63% (active),82% (active)
Cn1cc(C(=O)N/N=C/c2c(O)ccc3ccccc23)ccc1=O,52.8% (active),42.4% (active),49.5% (active),44% (active),-10.3%,26.8%
Cc1ccc(OCC(=O)c2cc(C)n(-c3ccccc3)c2C)c([N+](=O)[O-])n1,38.5%,-20.9%,29.1%,-31.4%,-12.8%,83.3% (active)
O=[N+]([O-])c1ccc2ncnc(N3CCN(Cc4ccc5c(c4)OCO5)CC3)c2c1,74.2% (active),53.2% (active),64.4% (active),64.9% (active),8.73%,54.2% (active)
CN(C)C=Nc1ncc2c3ccccc3n(CCN(C)C)c2c1C#N,48.6% (active),29.9% (active),48.9% (active),33.2% (active),-1.55%,9.25%
Cc1ccc(/C=C2\SC(=S)N(CCCC(=O)NNC(=O)c3ccccc3O)C2=O)cc1,73.3% (active),53.6% (active),74.7% (active),58.3% (active),92.8% (active),95.4% (active)
O=C(CCl)N(C1CCCC1)C1CCS(=O)(=O)C1 (stereo unspecified),71.6% (active),42.4% (active),58.3% (active),38.2% (active),30.6%,63.6% (active)
c1csc(CNc2ncnc3ccc(-c4ccoc4)cc23)c1,62.6% (active),41.1% (active),34.6%,37% (active),5.65%,37.1%
O=C1NC(=S)N/C1=C\c1cccnc1,49.2% (active),36.6% (active),52.9% (active),33.3% (active),0.14%,44%
CNc1ccc2ncc(-c3ccc(OC)c(OC)c3)n2n1,80.1% (active),63.1% (active),75.4% (active),60.1% (active),-12.4%,37.3%
Nc1ncc([N+](=O)[O-])c(N2CCCCCC2)n1,76.5% (active),50.2% (active),67.5% (active),51.2% (active),4.49%,57.3% (active)
O=C1NC(=S)N/C1=C/c1cccnc1,39.1%,32% (active),44.9%,31.8% (active),-3.45%,43.8%
Cc1nc(SCC(=O)Nc2nc3ccccc3s2)c(C#N)c(C)c1C,92.7% (active),88.5% (active),82.4% (active),83.2% (active),92.1% (active),96.9% (active)
N#CC(C#N)c1ccnc2ccccc12,66.9% (active),40.6% (active),64.1% (active),38.3% (active),4.65%,36.4%
COCCNc1nc(Oc2cncc(Cl)c2)c2sccc2n1,42.1%,29.7% (active),44.3%,32.8% (active),16.6%,45.5%
CCCC(=O)N1CCN(c2ccc(NC(=O)c3cc4ccccc4o3)cc2Cl)CC1,-3.22%,5.64%,-6.77%,6.71%,35.5% (active),27.2%

Compound,inhibition [1],inhibition [2],inhibition [3],inhibition [4],inhibition [5],inhibition [6]
CC(C)(C)c1ccc(Oc2ccc(N)cn2)cc1,39.6%,20.4%,2.49%,18.6%,69% (active),88.9% (active)
CCc1ccn2cc(-c3cc(-c4ccccc4)no3)nc2c1,2.16%,7.18%,-92.4%,-4.46%,36.5% (active),61.6% (active)
CCc1ccc(/C=C2\SC(=S)N(CCCC(=O)NCCCN3CCOCC3)C2=O)cc1,42.4%,21.1%,35.1%,8.83%,82.6% (active),93.6% (active)
C=C1C(=O)OC2CC1C(O)CC(C)=CCCC(C)=CC(O)CC2C (stereo unspecified),22.9%,42.7% (active),27.9%,49.7% (active),23.9%,50.8% (active)
Nc1ncccc1C(=O)OCC(=O)N1CCN(S(=O)(=O)c2ccc(Cl)cc2)CC1,32.3%,22.3%,23.2%,20.6%,-4.99%,25.8%
CC(C)(C)C(=O)Nc1ccc(N=Nc2ccccc2)cc1,69.1% (active),28.6%,-19.6%,-23.9%,54.7% (active),66% (active)
C=Cc1ccc(CC2(C)C(=O)Nc3ccc(-c4cccnc4)cc32)cc1 (stereo unspecified),45.2% (active),38% (active),53.8% (active),31.1% (active),2.06%,35%
O=C(O)C1CC=CCC1C(=O)Nc1ccc2c(c1)OCCO2 (stereo unspecified),-15.8%,-7.19%,-47.1%,-8.13%,-13.1%,6.92%
COc1ccccc1/C=C/C(=O)c1c2c(c(C)[nH]c1=O)CCCC2,46.6% (active),49.9% (active),59% (active),44.1% (active),34.1%,39%
COc1ccc(-c2nc(-c3ccccn3)no2)cc1,63.4% (active),48.2% (active),16.6%,44.4% (active),62.5% (active),80.7% (active)
CCOc1cc(/C=C2\COc3ccccc3C2=O)cc(Br)c1OCC(=O)N(C)C,61.1% (active),35.8% (active),22.3%,39.2% (active),44.5% (active),34%
Cc1ccc(C(=O)CN2C(=O)c3ccccc3S2(=O)=O)cc1,31.6%,48.8% (active),-23.7%,41.4% (active),65% (active),61.9% (active)
Cc1nnc(-c2ccccc2)c(=O)n1/N=C/c1c(O)ccc2ccccc12,40.6%,55% (active),57% (active),62.6% (active),-12.9%,23.1%
Cc1ccccc1C(=O)N1CCN(c2ccc(NC(=O)CSc3ccc(Cl)cc3)cc2)CC1,46.2% (active),45.8% (active),46.8% (active),38.8% (active),18.4%,51.5% (active)
COc1ccc(/C=C2/SC(=S)N(CCC(=O)O)C2=O)cc1,34.8%,4.06%,23%,0.23%,-21.3%,85.1% (active)
